Platelet DG rel: inhibitors of platelet dense granule secretion, primary screen, cell-based, MLPCN, human platelets | human platelet-rich plasma, SFLLRN dense granule ATP release, luminescence | inhibition, %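 (compounds screened at 7.5 µM in platelet-rich plasma)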 | hit rate 0.22% among 300,000 | AID 1663, 2009;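 active means mean replicate score, as percent of positive control, at or above 50; inconclusive means mean below 50 but at least one replicate at or above 50; inactive means mean and every replicate below 50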
MPTP block: mitochondrial permeability transition pore inhibitors, primary screen, biochemical, isolated mouse mitochondria, absorbance; AID 602449, 2012; inhibition, % at 10 µM; hit rate 1.4% among 360,000; Ca2+ swelling absorbance, 30 min;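 active means inhibition of 50% or more, scaled per plate between neutral and stimulator controls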;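 further: 0% = DMSO wells given calcium and 100% = 1 mM EGTA wells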
HSF1 inhib: HSF1 inhibitors in luciferase reporter cells, primary screen, cell-based, NIH3T3, luminescence. NIH3T3-HGL HSE-luciferase, MG132-induced, luminescence 8 h; hits give low values. activity change, negative = inhibition, % at 7.5 µM (by protocol). hit rate 0.77% among 300,000. AID 2098, 2009;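 active means more than half of replicate wells show activity change below -50%, luminescence cut by over half; inconclusive means some wells, but at most half, below -50%; inactive means no replicate well below -50%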;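 further: luciferase reports HSF-1 transcriptional activity via heat shock element; 0% = median of DMSO wells and -100% = zero luminescence signal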
HSF-1 act: HSF-1 activators, primary screen, NIH3T3-HGL cells, MG132 stress, luminescence, single point | NIH3T3-HGL HSF-1 luciferase reporter, 8 h; 100% = twice DMSO control signal | activation, % at 9 µM | hit rate 1.7% among 300,000;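 active means mean replicate activation of at least 50% with a set share of replicates each reaching 50%; inconclusive means only one of those two conditions met; inactive means mean below 50% and too few replicates reaching it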;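 further: 0% = median of the neutral control wells and 100% = twice that signal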
HSP90 refold inh: HSP90 inhibitors, primary screen, cell lysate, luminescence | Heat shock protein HSP 90 (rabbit reticulocyte lysate; luciferase refolding) | Rabbit reticulocyte lysate, luciferase refolding luminescence, 3 h | inhibition, % at 5.6 µM | hit rate 0.91% among 290,000 | AID 1789, 2009;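 active means inhibition above the screen-wide mean plus 3 SD, computed separately per campaign, cut at about 16% in these data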;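 further: 0% = DMSO wells and 100% = 60 µM geldanamycin wells; inhibitors lower the luminescence because luciferase stays unfolded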
dFosB activator: activators of delta FosB homodimer, primary screen, biochemical, fluorescence polarization, TAMRA-CDK5 oligo, single point; Protein FosB (Mus musculus), P13346; hit rate 0.99% among 340,000; activation, % at 25 µM; purified delta FosB; percent of positive-control signal above neutral wells;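 active means mean activation above about 17%, with every replicate also reaching it, limit read from the data, passing the limit was not always enough; inconclusive means only one of the two conditions met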
Target sequence (P13346 whole entry, looked up): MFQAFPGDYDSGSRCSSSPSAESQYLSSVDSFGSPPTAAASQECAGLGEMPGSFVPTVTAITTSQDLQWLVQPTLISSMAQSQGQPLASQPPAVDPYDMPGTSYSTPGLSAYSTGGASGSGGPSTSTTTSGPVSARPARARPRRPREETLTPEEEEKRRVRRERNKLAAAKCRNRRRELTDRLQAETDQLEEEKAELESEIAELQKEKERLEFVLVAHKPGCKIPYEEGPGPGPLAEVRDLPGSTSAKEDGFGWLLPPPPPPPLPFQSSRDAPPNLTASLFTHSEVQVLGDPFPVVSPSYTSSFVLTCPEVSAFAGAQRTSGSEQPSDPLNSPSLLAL
HSP90 confirm: HSP90 inhibitors, confirmation, cell lysate, luminescence | rabbit reticulocyte lysate, luciferase refolding luminescence, 3 h | inhibition, % at 5.9 µM | shares compounds with HSP90 refold inh | hit rate 64% among 2,300 | AID 1846, 2009; in the data active means inhibition above about 18%;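 further: 0% = vehicle wells and 100% = reference inhibitor wells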
FLuc counter: firefly luciferase inhibitors, HSP90 counter-screen, confirmation, artefact control for HSP90 inhibitor project, biochemical, luminescence, triplicate; shares compounds with HSP90 refold inh; inhibition, % at 5.9 µM; hit rate 48% among 2,300; purified native firefly luciferase;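 active means inhibition above the mean inhibition of all tested sample wells plus 3 SD, cut at about 10% in these data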;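 further: 0% = DMSO with luciferase and 100% = wells lacking luciferase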
* = called active by the depositor; u = inconclusive; x = not tested or not shown. Rows were chosen to be rich in hits. Some 4.9% of all compounds tested hit in one or more screens of this group.

SMILES | Platelet DG rel | MPTP block | HSF1 inhib | HSF-1 act | HSP90 refold inh | dFosB activator | HSP90 confirm | FLuc counter
O=C(Nc1ccc(C(=O)N2CCCCC2)cc1)c1ccccc1 | x | -1 | x | x | x | -7 | x | x
CC(=O)c1cccc(NC(=O)CSc2n[nH]c(=O)n2C2CC2)c1 | x | -1 | x | x | x | 1 | x | x
Cc1ccc(C(=O)OCC(=O)Nc2ccc(C)c(S(=O)(=O)N3CCCCC3)c2)c(O)c1 | x | 0 | x | x | x | x | x | x
O=C(/C=C/c1ccc(Cl)cc1Cl)Nc1ccncc1 | 1 | 42 | x | x | -1 | -7 | x | x
CCCCOc1ccc(C(=O)NCC(=O)N2CC(C)CC(C)C2)cc1 (configuration not stated) | x | 0 | x | x | x | -11 | x | x
COc1ccc2c(c1)c(C(=O)CN1CCN(Cc3ccccc3)CC1)c(C)n2C | 6 | 0 | 0 | 7 | 28* | -2 | -6 | -12
Cc1ccc(C)c(OCc2cc(C(=O)N3CCN(C(=O)c4ccco4)CC3)no2)c1 | 6 | -1 | 25 | 33 | 0 | -16 | x | x
CCc1sc(C(=O)Nc2ccc3c(c2)OCCO3)cc1Br | -4 | 1 | 25 | 43 | -4 | -4 | x | x
COc1ccc2oc(C(=O)N3CCc4ccccc43)c(C)c2c1 | 26 | 1 | u | -59 | 23* | -14 | 59* | 46*
CC(=O)c1ccc(N=Nc2c(C)[nH]n(-c3ccccc3)c2=O)cc1 | -4 | 3 | -6 | 9 | 35* | 1 | 60* | -10
O=C(O)c1ccc(S(=O)(=O)/N=C2\C=C(Nc3ccccc3F)C(=O)c3ccccc32)cc1 | 22 | 6 | 51 | 65* | 92* | -16 | 94* | -15
O=C(Nc1ccc(F)cc1F)N1CCCN(c2ccc(C(F)(F)F)cn2)CC1 | 2 | 2 | -2 | -1 | 0 | 4 | x | x
Nc1sc2c(c1C(=O)c1ccccc1)CCCC2 | 1 | 1 | 13 | 4 | 31* | -4 | 11 | 1
c1ccc(-n2nnc3c(N4CCOCC4)ncnc32)cc1 | 10 | 1 | -12 | 19 | 30* | -7 | 66* | 55*
Cc1nc(S(=O)(=O)Nc2ccc3c(c2)OCCO3)cn1C | -2 | 2 | -7 | -7 | -1 | -4 | x | x
CCOC(=O)c1c2c3c(cccc3n(C)c1=O)C(=O)c1ccccc1-2 | 0 | 0 | 7 | -4 | 44* | -10 | 2 | -4
CCc1cc2c(-n3nc(C)cc3C)ncnc2s1 | 1 | 0 | -4 | -4 | 39* | -12 | -2 | -2
O=C(Nc1ccc2c(c1)OCCO2)c1ccccc1 | 29 | 0 | 12 | 29 | 24* | 2 | 27* | 17*
O=C(COC(=O)c1cc([N+](=O)[O-])ccc1N1CCOCC1)NCCc1ccccc1 | 14 | -1 | 2 | -5 | -1 | -3 | x | x
CCCOc1ccc(/C=N/NC(=S)Nc2ccccc2[N+](=O)[O-])c(O)c1 | -31 | x | -90* | -92 | 75* | x | 75* | 21*
N#Cc1ccc(CSc2nnc(NC(=O)CCc3nc4ccccc4c(=O)[nH]3)s2)cc1 | 1 | -1 | -1 | 2 | x | u | x | x
CCCCCCn1cnc2c(oc3nc4c(cc32)CCCC4)c1=O | -9 | 46 | 15 | 34 | -3 | -31 | x | x
C[C@H]1CN([C@@H](C)CO)C(=O)c2cccc(NS(=O)(=O)c3cn(C)cn3)c2O[C@H]1CN(C)S(C)(=O)=O | x | 1 | x | x | x | -4 | x | x
Cc1cc2ccccc2n2c(SCC(=O)Nc3ccc(S(=O)(=O)N4CCCCC4)cc3)nnc12 | -5 | -1 | -5 | 6 | 2 | -10 | x | x
C=CCn1c(C)cc(C(=O)Cn2nc(C(=O)O)c3ccccc3c2=O)c1C | 1 | 1 | -4 | -18 | 51* | -4 | 71* | 20*
SMILES | Platelet DG rel | MPTP block | HSF1 inhib | HSF-1 act | HSP90 refold inh | dFosB activator | HSP90 confirm | FLuc counter
Cc1cc(Nc2ccccc2C(=O)O)n2ncnc2n1 | x | 0 | x | x | x | x | x | x
Cc1cccc(NC(=S)NC(=O)/C=C/c2ccco2)n1 | -1 | 2 | 31 | 43 | 18* | -16 | 0 | -8
COc1ccc(/C(C)=N/Nc2ccc(C(=O)O)cc2)c(OC)c1 | -9 | 0 | -7 | -7 | 22* | -8 | 13 | 19*
CCn1ccc(C(=O)Nc2ccc3c(c2)CCC3)n1 | 5 | 1 | 40 | 29 | 19* | 2 | 30* | 15*
CC1OC(Nc2ccc(N=Nc3ccccc3)cc2)C(O)C(O)C1O (configuration not stated) | 2 | 2 | 3 | 22 | -2 | -2 | x | x
COCCn1c(C)cc(C(=O)Cn2nc(C(=O)O)c3ccccc3c2=O)c1C | -2 | -1 | -17 | -30 | 67* | -10 | 75* | 1
O=C(Nc1ccc(Br)cc1F)c1ccc2c(c1)OCCO2 | 2 | -1 | -2 | 25 | 55* | -3 | 50* | 41*
CSc1ccc(-c2nc(CSCC(=O)NC3CC3)c(C)o2)cc1 | -2 | -1 | -21 | -39 | 0 | -7 | x | x
Cc1ccsc1C(=O)OC(C)C(=O)NC1CCCCC1C (configuration not stated) | x | -1 | x | x | x | -2 | x | x
O=C(ONC1=NCCCCC1)c1cccc([N+](=O)[O-])c1 | 2 | 0 | 0 | -2 | 2 | 2 | x | x
O=C(N/N=C/c1ccc(-c2ccccc2[N+](=O)[O-])o1)c1cccnc1 | 3 | 2 | 3 | 11 | 32* | -7 | 6 | -8
Cc1ccc(-c2cc(C(=O)N3CCCCCC3)no2)cc1 | -12 | 0 | 1 | 3 | 23* | 2 | 29* | 20*
O=C(CN1CCN(c2ccccc2)CC1)N1N=CCC1c1ccccc1 (configuration not stated) | 78* | 0 | -6 | -3 | 39* | 3 | -9 | -9
COc1cccc(/C=C2/SC(=S)N(CCCC(=O)Nc3ccc(O)cc3)C2=O)c1 | -9 | 1 | -23 | -36 | 1 | 5 | x | x
COc1ccc(Cc2c(-c3ccc(F)cc3)nc3cc(C)c(Br)c(C)n23)c(C)c1 | x | 1 | x | x | x | x | x | x
CCOC(=O)CSc1nc2ccccc2c(=O)n1Cc1ccco1 | 11 | 3 | 2 | 11 | 8 | -9 | x | x
CN(C(=O)CN1C(=O)S/C(=C\c2ccc(Cl)cc2)C1=O)C1CCS(=O)(=O)C1 (configuration not stated) | -8 | -1 | 4 | -2 | 1 | -5 | x | x
COC(=O)c1ccc2nc(-c3cccc(N)c3)cn2c1 | 14 | 2 | -3 | 0 | 36* | -6 | 71* | 54*
COc1ccc(OCCN2CCC(C(=O)NC(c3ccc(Cl)cc3)c3ncccc3C)CC2)cc1 (configuration not stated) | x | -1 | x | x | x | x | x | x
